Test results from the supplement of paper PMC10849652.
About 8,800 targets were measured; listed, in parts, are those with a hit and a random draw of the rest. About 0.5% of all pairs of compound and target were hits. Unmarked numbers belong to inactive results.

Assays:
Test in all cases: log2 fold change, soluble protein after heating vs DMSO (PISA); higher = thermal stabilisation; K562 lysate, 10 uM; active = over 0.2 and 3.5 SD of the protein, either way, in both replicates (recomputed)
vemurafenib = compound: CCCS(=O)(=O)Nc1ccc(F)c(C(=O)c2c[nH]c3ncc(-c4ccc(Cl)cc4)cc23)c1F [vemurafenib]
How it was run: (§1)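 K562 pellets were dounce-homogenised in PBS pH 7.4 with 1 mM MgCl2, and the crude extract at 1 mg/mL protein was treated with 10 μM compound for 30 min. Aliquots were heated for 3 min across 48°C-58°C, pooled, and brought to 0.5% NP-40 at 4°C; soluble protein was the supernatant after 21,000xg for 90 min. Soluble protein was quantified by TMTpro 16plex LC-MS/MS with channel sums equalised, and reported as log2 fold change in thermal stability against DMSO controls, with values from duplicates.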

[1] = compound: CCCS(=O)(=O)Nc1ccc(F)c(C(=O)c2c[nH]c3ncc(Cl)cc23)c1F
How it was run: as §1

barasertib = compound: CCN(CCCOc1ccc2c(Nc3cc(CC(=O)Nc4cccc(F)c4)[nH]n3)ncnc2c1)CCOP(=O)(O)O [barasertib]
How it was run: as §1

[2] = compound: CC[C@@H]1C(=O)N(C)c2cnc(Nc3ccc(C(=O)NC4CCN(C)CC4)cc3OC)nc2N1C1CCCC1
How it was run: as §1

volasertib = compound: CC[C@@H]1C(=O)N(C)c2cnc(Nc3ccc(C(=O)N[C@H]4CC[C@H](N5CCN(CC6CC6)CC5)CC4)cc3OC)nc2N1C(C)C [volasertib]
How it was run: as §1

[3] = compound: CCn1c(C(=O)N(C2CC2)C2CC2)cc2c3c(ncn3C)c(Nc3cc(C)n(C)n3)nc21
How it was run: as §1

[4] = compound: CCn1cc(-c2ccnc3[nH]c(-c4cccc(CN(C)C)c4)cc23)c(-c2ccc(NC(=O)N(C)C)cc2)n1
How it was run: as §1

[5] = compound: CN1CCC(CNc2ccc3ncc(-c4cccc(OC(F)(F)F)c4)n3n2)CC1
How it was run: as §1

saracatinib = compound: CN1CCN(CCOc2cc(OC3CCOCC3)c3c(Nc4c(Cl)ccc5c4OCO5)ncnc3c2)CC1 [saracatinib]
How it was run: as §1

sotrastaurin = compound: CN1CCN(c2nc(C3=C(c4c[nH]c5ccccc45)C(=O)NC3=O)c3ccccc3n2)CC1 [sotrastaurin]
How it was run: as §1

alvocidib = compound: CN1CC[C@H](c2c(O)cc(O)c3c(=O)cc(-c4ccccc4Cl)oc23)[C@H](O)C1 [alvocidib]
How it was run: as §1

Tubastatin A = compound: CN1CCc2c(c3ccccc3n2Cc2ccc(C(=O)NO)cc2)C1 [Tubastatin A]
How it was run: as §1

[6] = compound: CNC(=O)C1=CC=CC=C1NC2=NC(=NC=C2Cl)NC3=C(C=C(C=C3)N4CCOCC4)OC
How it was run: as §1

defactinib = compound: CNC(=O)c1ccc(Nc2ncc(C(F)(F)F)c(NCc3nccnc3N(C)S(C)(=O)=O)n2)cc1 [defactinib]
How it was run: as §1

[7] = compound: CNc1nc(-c2ccc3c(N)n[nH]c3c2)cc(N2C[C@@H](C(=O)NC3CCCCC3)CC[C@H]2C)n1
How it was run: as §1

encorafenib = compound: COC(=O)N[C@@H](C)CNc1nccc(-c2cn(C(C)C)nc2-c2cc(Cl)cc(NS(C)(=O)=O)c2F)n1 [encorafenib]
How it was run: as §1

[8] = compound: COC(=O)[C@H](CCSC)NC(=O)C1=C(C=C(C=C1)NC[C@H](CS)N)C2=CC=CC=C2
How it was run: as §1

alisertib = compound: COc1cc(Nc2ncc3c(n2)-c2ccc(Cl)cc2C(c2c(F)cccc2OC)=NC3)ccc1C(=O)O [alisertib]
How it was run: as §1

[9] = compound: COc1cc2nc(-c3cc(F)ccc3O)nc(N[C@@H]3CNC[C@H]3C(C)(C)O)c2cc1OC
How it was run: as §1

gefitinib = compound: COc1cc2ncnc(Nc3ccc(F)c(Cl)c3)c2cc1OCCCN1CCOCC1 [gefitinib]
How it was run: as §1

Sequence of UniProt Q6UVJ0 (Q6UVJ0 whole entry, looked up): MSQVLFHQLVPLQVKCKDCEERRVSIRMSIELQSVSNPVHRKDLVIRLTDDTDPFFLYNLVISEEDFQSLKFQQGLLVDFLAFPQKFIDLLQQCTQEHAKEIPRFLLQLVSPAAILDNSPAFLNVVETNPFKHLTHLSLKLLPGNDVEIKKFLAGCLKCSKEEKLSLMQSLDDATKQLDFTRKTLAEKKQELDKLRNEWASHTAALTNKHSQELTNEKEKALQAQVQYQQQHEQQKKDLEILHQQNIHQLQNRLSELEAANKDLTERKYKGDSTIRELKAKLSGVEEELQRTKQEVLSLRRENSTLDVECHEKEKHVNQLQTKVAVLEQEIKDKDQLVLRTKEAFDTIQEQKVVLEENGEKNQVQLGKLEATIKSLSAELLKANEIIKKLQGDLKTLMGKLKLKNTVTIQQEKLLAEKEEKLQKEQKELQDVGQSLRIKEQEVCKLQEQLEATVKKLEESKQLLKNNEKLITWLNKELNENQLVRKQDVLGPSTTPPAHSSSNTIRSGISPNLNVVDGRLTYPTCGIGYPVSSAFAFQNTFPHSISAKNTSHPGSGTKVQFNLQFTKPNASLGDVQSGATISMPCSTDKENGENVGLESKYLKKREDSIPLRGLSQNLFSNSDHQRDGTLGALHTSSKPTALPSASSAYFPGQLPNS
Sequence of UniProt Q6NUM9 (Q6NUM9 whole entry, looked up): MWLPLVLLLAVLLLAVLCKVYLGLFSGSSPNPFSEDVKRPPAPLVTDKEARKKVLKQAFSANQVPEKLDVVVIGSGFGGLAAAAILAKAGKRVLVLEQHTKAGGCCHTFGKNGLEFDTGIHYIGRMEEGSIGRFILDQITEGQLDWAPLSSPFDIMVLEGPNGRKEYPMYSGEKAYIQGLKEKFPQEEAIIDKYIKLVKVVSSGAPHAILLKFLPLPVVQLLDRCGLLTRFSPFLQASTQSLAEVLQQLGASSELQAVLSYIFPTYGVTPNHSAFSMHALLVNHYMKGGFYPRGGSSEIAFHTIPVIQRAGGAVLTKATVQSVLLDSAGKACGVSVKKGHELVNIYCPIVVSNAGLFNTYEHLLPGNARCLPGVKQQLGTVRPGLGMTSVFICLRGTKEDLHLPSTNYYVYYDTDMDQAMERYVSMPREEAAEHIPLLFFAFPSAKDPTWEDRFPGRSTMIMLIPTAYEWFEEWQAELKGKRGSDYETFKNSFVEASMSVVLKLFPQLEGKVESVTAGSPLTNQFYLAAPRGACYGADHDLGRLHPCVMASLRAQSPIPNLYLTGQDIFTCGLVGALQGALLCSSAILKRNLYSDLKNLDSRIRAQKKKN
Sequence of UniProt Q96EE3 (Q96EE3 whole entry, looked up): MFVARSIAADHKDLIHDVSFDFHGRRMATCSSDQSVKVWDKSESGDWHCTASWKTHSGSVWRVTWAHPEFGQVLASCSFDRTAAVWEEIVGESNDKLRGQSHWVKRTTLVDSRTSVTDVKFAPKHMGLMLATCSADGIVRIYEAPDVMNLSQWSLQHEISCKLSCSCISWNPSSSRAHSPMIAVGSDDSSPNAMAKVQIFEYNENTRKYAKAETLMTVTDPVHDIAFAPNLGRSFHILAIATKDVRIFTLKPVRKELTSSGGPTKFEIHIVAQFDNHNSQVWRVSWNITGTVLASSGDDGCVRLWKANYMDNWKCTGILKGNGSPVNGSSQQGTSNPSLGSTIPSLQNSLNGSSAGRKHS
Sequence of UniProt Q9UPU9 (Q9UPU9 whole entry, looked up): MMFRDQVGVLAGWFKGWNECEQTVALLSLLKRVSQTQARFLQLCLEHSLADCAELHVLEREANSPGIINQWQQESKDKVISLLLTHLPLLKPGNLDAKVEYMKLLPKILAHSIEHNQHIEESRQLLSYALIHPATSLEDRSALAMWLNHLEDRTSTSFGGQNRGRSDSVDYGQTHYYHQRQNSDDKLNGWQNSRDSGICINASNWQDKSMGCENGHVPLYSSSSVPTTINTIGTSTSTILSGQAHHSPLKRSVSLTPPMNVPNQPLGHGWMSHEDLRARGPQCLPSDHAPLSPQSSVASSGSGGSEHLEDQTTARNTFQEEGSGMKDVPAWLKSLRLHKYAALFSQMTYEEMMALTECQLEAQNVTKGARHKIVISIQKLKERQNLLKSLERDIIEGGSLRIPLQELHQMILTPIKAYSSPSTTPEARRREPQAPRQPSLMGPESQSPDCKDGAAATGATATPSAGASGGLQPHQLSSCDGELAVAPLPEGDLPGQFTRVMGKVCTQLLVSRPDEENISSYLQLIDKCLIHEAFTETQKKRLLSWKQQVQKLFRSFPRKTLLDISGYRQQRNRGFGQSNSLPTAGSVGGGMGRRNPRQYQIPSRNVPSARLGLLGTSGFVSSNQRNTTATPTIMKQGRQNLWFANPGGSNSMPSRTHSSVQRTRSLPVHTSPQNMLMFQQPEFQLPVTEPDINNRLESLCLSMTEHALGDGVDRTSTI
Sequence of UniProt Q8NC44 (Q8NC44 whole entry, looked up): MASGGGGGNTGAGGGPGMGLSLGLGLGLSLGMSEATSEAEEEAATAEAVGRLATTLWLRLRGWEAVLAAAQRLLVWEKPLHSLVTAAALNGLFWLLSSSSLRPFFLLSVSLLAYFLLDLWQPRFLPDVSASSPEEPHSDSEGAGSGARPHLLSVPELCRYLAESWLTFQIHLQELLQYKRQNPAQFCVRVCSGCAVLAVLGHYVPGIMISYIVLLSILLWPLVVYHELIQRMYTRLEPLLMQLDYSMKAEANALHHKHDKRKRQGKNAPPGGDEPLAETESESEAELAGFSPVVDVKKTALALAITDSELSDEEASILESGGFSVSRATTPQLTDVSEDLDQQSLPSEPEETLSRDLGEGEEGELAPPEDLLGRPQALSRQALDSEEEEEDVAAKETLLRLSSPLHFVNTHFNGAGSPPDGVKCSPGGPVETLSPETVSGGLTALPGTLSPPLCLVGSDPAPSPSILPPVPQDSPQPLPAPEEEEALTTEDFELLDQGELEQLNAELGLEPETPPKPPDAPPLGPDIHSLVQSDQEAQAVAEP
Sequence of UniProt Q9Y4B4 (Q9Y4B4 whole entry, looked up): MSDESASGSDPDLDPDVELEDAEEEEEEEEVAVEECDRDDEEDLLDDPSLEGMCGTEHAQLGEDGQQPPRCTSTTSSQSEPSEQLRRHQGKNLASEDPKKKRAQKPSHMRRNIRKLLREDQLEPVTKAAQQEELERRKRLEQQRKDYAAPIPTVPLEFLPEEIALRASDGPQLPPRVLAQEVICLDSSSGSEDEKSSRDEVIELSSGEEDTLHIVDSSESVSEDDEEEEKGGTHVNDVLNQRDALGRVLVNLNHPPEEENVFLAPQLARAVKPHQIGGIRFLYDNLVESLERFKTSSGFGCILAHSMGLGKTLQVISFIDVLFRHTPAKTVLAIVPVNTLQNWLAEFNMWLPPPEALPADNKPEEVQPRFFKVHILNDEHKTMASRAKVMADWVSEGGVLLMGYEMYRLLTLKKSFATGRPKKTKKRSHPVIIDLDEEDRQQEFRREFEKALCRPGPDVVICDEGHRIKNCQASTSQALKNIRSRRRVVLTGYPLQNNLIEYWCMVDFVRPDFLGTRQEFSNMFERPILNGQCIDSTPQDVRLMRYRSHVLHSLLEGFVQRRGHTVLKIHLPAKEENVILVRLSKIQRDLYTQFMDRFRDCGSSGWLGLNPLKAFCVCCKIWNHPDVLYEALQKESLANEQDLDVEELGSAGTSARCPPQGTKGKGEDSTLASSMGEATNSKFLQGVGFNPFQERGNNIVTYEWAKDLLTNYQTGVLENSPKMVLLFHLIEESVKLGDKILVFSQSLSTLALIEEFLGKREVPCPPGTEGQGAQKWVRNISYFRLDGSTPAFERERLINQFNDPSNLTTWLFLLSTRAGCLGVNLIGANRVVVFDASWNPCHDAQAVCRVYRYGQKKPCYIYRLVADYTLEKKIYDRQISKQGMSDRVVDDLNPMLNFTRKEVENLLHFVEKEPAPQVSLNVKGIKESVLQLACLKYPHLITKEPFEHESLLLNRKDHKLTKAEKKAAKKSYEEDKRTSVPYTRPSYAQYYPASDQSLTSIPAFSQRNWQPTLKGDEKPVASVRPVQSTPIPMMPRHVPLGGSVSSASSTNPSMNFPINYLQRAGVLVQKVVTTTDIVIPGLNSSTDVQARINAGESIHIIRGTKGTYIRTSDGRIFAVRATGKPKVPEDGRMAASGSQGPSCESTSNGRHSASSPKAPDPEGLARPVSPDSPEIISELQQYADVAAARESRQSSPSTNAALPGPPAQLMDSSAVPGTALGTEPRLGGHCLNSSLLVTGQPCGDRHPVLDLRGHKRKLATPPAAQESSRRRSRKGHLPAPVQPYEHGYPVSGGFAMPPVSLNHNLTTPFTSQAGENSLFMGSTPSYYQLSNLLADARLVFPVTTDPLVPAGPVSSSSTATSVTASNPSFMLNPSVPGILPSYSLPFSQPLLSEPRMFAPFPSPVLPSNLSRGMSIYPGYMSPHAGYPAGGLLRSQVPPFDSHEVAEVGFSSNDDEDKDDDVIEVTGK
Sequence of UniProt Q92930 (Q92930 whole entry, looked up): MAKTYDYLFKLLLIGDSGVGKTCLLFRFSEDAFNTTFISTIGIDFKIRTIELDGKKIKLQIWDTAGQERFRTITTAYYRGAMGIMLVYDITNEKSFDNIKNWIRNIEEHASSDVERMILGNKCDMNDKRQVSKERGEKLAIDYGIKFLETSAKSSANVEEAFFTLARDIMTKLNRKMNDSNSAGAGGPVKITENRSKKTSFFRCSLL

Target | log2 fold change (vemurafenib) | log2 fold change [1] | log2 fold change (barasertib) | log2 fold change [2] | log2 fold change (volasertib) | log2 fold change [3] | log2 fold change [4] | log2 fold change [5] | log2 fold change (saracatinib) | log2 fold change (sotrastaurin) | log2 fold change (alvocidib) | log2 fold change (Tubastatin A) | log2 fold change [6] | log2 fold change (defactinib) | log2 fold change [7] | log2 fold change (encorafenib) | log2 fold change [8] | log2 fold change (alisertib) | log2 fold change [9] | log2 fold change (gefitinib)
SASS6 (UniProt Q6UVJ0) | 0.042 | -0.024 | -0.016 | 0.039 | -0.024 | 0.024 | 0.154 | -0.047 | 0.059 | -0.02 | 0.051 | -0.104 | 0.018 | 0.03 | -0.002 | 0.053 | 0.085 | -0.019 | 0.005 | 0.001
RETREG2 (UniProt Q8NC44) | 0.037 | -0.036 | 0.033 | -0.009 | 0.09 | -0.086 | -0.261 | 0.014 | – | 0.112 | -0.069 | -0.025 | 0 | -0.12 | – | -0.002 | -0.096 | -0.029 | -0.007 | -0.058
RAD54L2 (UniProt Q9Y4B4) | 0.159 | 0.081 | -0.032 | -0.201 | -0.072 | – | -0.149 | 0 | 0.078 | -0.061 | 0.007 | – | -0.065 | -0.013 | 0.093 | 0.102 | 0.153 | 0.141 | -0.088 | 0.045
RETSAT (UniProt Q6NUM9) | 0.115 | 0.039 | 0.076 | 0 | -0.087 | -0.297 | -0.318 | 0.116 | 0.108 | -0.119 | -0.114 | 0.179 | -0.071 | -0.045 | 0.402 | 0.079 | 0.025 | – | -0.059 | –
RAB8B (UniProt Q92930) | -0.137 | 0 | -0.036 | 0.028 | -0.036 | 0.007 | 0.252 | -0.142 | 0.08 | -0.024 | 0.037 | 0.034 | -0.011 | -0.016 | -0.026 | -0.002 | -0.045 | 0.016 | 0.015 | 0.115
SAMD4A (UniProt Q9UPU9) | -0.032 | -0.376 | 0.005 | 0.05 | 0.014 | -0.292 | 1.12 | 0.115 | 0.07 | 0.01 | 0.039 | -0.428 | -0.01 | 0.001 | 0.04 | 0.009 | -0.032 | – | 0.035 | –
RPL31 (UniProt P62899) | 0.01 | 0.004 | 0.004 | 0.006 | -0.005 | -0.013 | -0.043 | -0.005 | 0.024 | 0.014 | -0.013 | 0.032 | -0.042 | -0.024 | 0.044 | -0.016 | 0.035 | 0.033 | -0.015 | -0.035
SEH1L isoform 1 (UniProt Q96EE3) | -0.029 | -0.001 | 0.004 | 0.069 | 0.216 (active) | -0.015 | -0.022 | 0.021 | -0.005 | -0.01 | -0.042 | 0 | 0 | -0.028 | -0.014 | -0.007 | -0.077 | 0.001 | 0.01 | -0.004
RAB3IL1 (UniProt E9PK89) | -0.154 | 0.031 | -0.001 | -0.079 | 0.031 | -0.054 | 0.026 | -0.047 | -0.043 | -0.013 | -0.008 | -0.025 | 0.023 | 0.123 | 0.005 | 0.047 | 0.024 | 0.032 | -0.07 | 0
